According to the supplement of paper PMC10849652:
Of roughly 8,800 targets only a part is listed; those with a hit were picked by preference. About 0.5% of all pairs of compound and target were hits. A number with no mark means an inactive call.

How the values were obtained:
Experiment in all cases: log2 fold change, soluble protein after heating vs DMSO (PISA); higher = thermal stabilisation; K562 lysate, 10 uM; active = over 0.2 and 3.5 SD of the protein, either way, in both replicates (recomputed)
nilotinib = compound: Cc1cn(-c2cc(NC(=O)c3ccc(C)c(Nc4nccc(-c5cccnc5)n4)c3)cc(C(F)(F)F)c2)cn1 [nilotinib]
In short: (§1)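 Dounce homogenisation of K562 pellets in PBS pH 7.4 with 1 mM MgCl2 produced a crude extract, used at 1 mg/mL protein. Exposure to 10 μM compound lasted 30 min, and aliquots were then heated for 3 min across 48°C-58°C, pooled and brought to 0.5% NP-40 at 4°C. The supernatant after 21,000xg for 90 min was quantified by TMTpro 16plex LC-MS/MS with channel sums equalised. Duplicate values are given as log-two fold change in thermal stability relative to solvent controls.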

[1] = compound: Cc1nc(Nc2n[nH]c3c2CN(C(=O)N[C@H](CN(C)C)c2ccccc2)C3(C)C)c2sccc2n1
In short: as §1

dasatinib = compound: Cc1nc(Nc2ncc(C(=O)Nc3c(C)cccc3Cl)s2)cc(N2CCN(CCO)CC2)n1 [dasatinib]
In short: as §1

[2] = compound: Cc1ncc(-c2ccnc(Nc3ccc(S(C)(=O)=O)cc3)n2)n1C(C)C
In short: as §1

[3] = compound: Cn1cc(-c2ccc3c(c2)CCN3C(=O)Cc2cccc(C(F)(F)F)c2)c2c(N)ncnc21
In short: as §1

quisinostat = compound: Cn1cc(CNCC2CCN(c3ncc(C(=O)NO)cn3)CC2)c2ccccc21 [quisinostat]
In short: as §1

tipifarnib = compound: Cn1cncc1[C@@](N)(c1ccc(Cl)cc1)c1ccc2c(c1)c(-c1cccc(Cl)c1)cc(=O)n2C [tipifarnib]
In short: as §1

[4] = compound: NC(=O)Nc1cc(-c2cccc(F)c2)sc1C(=O)N[C@H]1CCCNC1
In short: as §1

[5] = compound: NC(=O)c1cnc(N[C@@H]2CCCC[C@@H]2N)nc1Nc1cccc(-n2nccn2)c1
In short: as §1

[6] = compound: NC1(c2ccc(-c3nc4ccn5c(=O)[nH]nc5c4cc3-c3ccccc3)cc2)CCC1
In short: as §1

UniProt P28702, sequence (P28702 whole entry, looked up): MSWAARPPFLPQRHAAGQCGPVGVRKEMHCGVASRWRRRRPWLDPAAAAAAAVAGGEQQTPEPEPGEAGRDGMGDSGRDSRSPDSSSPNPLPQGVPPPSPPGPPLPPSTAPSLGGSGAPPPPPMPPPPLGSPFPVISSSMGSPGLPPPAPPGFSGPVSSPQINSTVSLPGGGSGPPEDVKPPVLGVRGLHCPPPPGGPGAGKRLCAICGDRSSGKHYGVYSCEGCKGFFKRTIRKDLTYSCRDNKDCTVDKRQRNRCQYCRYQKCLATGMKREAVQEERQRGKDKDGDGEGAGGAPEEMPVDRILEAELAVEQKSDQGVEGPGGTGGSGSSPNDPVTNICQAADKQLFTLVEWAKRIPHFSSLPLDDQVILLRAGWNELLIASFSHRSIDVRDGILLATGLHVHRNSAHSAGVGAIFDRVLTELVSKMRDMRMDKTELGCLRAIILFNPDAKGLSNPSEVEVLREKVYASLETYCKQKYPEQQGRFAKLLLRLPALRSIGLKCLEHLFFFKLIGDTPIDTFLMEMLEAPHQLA
UniProt P53611, sequence (P53611 whole entry, looked up): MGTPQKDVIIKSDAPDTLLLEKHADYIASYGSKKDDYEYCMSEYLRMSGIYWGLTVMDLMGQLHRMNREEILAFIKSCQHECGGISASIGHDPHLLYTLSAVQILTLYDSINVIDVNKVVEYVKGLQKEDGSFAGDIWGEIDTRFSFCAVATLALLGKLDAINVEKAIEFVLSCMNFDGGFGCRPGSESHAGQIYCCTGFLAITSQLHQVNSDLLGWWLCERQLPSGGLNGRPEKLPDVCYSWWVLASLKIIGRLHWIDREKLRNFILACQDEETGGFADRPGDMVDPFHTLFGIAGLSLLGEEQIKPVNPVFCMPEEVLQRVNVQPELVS
UniProt Q9Y6B6, sequence (Q9Y6B6 whole entry, looked up): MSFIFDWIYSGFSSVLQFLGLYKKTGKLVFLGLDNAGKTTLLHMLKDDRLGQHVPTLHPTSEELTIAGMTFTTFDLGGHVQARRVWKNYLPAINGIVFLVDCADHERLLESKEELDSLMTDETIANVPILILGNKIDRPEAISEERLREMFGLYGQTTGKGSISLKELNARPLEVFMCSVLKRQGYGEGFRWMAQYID
UniProt Q96EE3, sequence (Q96EE3 whole entry, looked up): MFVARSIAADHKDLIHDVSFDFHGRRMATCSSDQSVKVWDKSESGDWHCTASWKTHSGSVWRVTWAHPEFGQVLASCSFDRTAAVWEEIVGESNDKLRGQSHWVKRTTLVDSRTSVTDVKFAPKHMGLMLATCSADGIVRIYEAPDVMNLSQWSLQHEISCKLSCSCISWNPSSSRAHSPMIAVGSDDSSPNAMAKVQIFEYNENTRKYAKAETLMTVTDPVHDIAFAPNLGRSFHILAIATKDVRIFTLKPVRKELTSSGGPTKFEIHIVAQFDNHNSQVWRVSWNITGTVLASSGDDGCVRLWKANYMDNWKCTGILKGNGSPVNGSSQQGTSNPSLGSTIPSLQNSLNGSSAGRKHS
UniProt P49792, sequence (P49792 whole entry, looked up): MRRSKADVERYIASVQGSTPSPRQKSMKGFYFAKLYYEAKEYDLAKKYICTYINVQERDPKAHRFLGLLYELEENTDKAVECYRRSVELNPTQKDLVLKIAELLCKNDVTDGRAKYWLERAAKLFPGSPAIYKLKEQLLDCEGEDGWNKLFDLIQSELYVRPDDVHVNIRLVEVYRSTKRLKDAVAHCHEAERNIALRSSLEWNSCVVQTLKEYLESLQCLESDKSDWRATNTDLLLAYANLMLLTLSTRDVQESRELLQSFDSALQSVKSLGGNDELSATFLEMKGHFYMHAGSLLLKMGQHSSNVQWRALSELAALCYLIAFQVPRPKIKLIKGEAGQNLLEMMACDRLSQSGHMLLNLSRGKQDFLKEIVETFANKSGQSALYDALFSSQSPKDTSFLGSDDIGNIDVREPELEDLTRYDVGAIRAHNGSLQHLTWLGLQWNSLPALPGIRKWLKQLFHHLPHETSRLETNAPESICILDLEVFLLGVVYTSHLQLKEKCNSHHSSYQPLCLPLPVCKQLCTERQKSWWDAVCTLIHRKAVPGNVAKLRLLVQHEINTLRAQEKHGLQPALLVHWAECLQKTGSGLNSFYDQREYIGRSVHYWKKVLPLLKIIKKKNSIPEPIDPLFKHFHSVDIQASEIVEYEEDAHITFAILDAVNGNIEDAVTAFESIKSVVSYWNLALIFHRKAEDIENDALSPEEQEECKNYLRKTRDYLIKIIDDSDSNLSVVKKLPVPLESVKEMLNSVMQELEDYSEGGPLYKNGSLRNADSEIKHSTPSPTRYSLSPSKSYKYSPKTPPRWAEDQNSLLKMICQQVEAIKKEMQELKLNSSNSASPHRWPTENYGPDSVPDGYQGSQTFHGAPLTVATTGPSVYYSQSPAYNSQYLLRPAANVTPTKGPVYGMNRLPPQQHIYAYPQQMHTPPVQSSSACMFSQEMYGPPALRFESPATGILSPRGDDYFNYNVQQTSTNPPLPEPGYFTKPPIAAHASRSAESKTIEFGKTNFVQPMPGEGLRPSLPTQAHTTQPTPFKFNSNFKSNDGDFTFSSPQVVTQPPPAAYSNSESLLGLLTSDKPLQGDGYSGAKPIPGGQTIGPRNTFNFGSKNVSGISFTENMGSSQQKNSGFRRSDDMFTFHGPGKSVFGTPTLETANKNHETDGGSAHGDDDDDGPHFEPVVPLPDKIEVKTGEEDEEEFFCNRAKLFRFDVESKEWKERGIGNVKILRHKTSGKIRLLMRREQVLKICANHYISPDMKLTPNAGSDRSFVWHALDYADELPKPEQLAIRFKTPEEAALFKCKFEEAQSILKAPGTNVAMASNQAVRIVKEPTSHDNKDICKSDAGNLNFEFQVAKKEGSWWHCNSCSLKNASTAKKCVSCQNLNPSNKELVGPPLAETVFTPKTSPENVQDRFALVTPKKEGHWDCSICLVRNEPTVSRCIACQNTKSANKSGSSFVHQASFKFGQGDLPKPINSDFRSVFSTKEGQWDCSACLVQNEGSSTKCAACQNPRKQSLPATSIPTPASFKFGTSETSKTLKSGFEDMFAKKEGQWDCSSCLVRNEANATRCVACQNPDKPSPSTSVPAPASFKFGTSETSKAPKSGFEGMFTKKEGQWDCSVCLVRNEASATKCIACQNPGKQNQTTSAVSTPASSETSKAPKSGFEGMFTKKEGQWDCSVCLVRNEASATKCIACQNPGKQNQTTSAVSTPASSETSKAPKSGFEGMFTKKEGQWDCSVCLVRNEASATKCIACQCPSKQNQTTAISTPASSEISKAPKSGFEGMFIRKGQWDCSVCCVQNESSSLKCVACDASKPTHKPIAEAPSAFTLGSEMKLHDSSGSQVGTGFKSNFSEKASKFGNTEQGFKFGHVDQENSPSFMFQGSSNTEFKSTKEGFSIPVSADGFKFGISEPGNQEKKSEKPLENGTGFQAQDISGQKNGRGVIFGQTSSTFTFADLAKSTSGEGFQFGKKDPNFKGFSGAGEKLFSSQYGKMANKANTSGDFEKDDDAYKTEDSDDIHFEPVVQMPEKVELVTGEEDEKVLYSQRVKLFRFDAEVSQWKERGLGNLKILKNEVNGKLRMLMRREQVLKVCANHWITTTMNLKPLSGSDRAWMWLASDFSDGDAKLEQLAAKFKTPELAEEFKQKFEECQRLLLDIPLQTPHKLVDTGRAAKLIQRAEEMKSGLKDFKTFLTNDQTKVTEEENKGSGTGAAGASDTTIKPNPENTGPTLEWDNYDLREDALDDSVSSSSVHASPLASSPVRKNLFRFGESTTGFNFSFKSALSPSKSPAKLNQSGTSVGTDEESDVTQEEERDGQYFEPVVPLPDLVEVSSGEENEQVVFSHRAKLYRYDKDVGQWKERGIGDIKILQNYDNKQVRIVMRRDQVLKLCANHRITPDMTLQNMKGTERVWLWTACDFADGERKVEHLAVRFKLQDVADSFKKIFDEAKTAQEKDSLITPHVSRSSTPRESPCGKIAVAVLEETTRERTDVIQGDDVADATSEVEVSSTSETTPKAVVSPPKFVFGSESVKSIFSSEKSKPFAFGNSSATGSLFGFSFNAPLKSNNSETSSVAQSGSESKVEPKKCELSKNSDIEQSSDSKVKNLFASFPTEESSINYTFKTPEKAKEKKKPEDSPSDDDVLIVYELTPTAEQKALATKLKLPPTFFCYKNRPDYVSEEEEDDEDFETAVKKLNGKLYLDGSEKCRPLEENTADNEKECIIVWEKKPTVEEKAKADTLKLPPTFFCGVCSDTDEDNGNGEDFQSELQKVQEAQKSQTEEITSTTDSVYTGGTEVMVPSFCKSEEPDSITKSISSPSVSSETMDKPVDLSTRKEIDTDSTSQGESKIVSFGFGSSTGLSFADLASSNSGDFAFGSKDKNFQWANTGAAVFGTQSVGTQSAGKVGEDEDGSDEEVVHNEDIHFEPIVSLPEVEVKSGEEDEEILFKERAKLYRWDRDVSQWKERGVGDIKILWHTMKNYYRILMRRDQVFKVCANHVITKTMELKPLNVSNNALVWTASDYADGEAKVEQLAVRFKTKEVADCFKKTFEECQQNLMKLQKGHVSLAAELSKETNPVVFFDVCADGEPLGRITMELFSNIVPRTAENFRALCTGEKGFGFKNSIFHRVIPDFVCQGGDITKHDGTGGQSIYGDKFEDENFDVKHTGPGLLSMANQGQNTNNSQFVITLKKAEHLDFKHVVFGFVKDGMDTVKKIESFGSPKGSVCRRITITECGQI
UniProt Q8TC12, sequence (Q8TC12 whole entry, looked up): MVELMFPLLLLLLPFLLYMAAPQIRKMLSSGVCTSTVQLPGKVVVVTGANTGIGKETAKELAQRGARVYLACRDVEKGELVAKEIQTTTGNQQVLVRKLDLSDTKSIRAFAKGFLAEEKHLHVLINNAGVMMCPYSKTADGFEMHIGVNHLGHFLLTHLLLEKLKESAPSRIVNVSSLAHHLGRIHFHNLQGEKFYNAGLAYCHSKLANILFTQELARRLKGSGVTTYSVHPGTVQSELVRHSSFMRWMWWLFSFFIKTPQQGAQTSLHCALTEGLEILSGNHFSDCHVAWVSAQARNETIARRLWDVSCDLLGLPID

Row | Target | log2 fold change (nilotinib) | log2 fold change [1] | log2 fold change (dasatinib) | log2 fold change [2] | log2 fold change [3] | log2 fold change (quisinostat) | log2 fold change (tipifarnib) | log2 fold change [4] | log2 fold change [5] | log2 fold change [6]
1 | SERPINI1 (UniProt Q99574) | -0.04 | -0.013 | 0.038 | -0.034 | -0.013 | 0.035 | 0.036 | 0.003 | 0.009 | -0.015
2 | SERINC3 (UniProt Q13530) | 0.022 | 0.023 | 0.026 | -0.006 | 0.009 | -0.131 | -0.036 | 0.04 | 0.008 | -0.083
3 | SCD (UniProt O00767) | -0.007 | -0.017 | 0.01 | -0.01 | 0.007 | -0.144 | -0.077 | -0.023 | -0.183 | 0.03
4 | RBBP8 isoform 2 (UniProt Q99708) | -0.07 | -0.003 | 0.063 | 0.081 | 0.031 | 0.074 | 0.022 | 0.033 | 0.035 | -0.026
5 | SAR1B (UniProt Q9Y6B6) | 0.202 | 0.101 | 0.047 | -0.013 | -0.038 | 0.028 | -0.217 | -0.02 | -0.092 | -0.016
6 | RAI14 isoform 2 (UniProt Q9P0K7) | -0.004 | -0.006 | -0.003 | -0.05 | 0.013 | -0.023 | -0.036 | -0.02 | 0.012 | -0.013
7 | RDH11 (UniProt Q8TC12) | 0.034 | -0.05 | -0.075 | -0.045 | -0.021 | 0.038 | -0.038 | 0.103 | 0.034 | -0.011
8 | R3HCC1 (UniProt Q9Y3T6) | -0.023 | 0.012 | 0.043 | 0.011 | -0.049 | -0.014 | -0.058 | -0.036 | 0.003 | 0.038
9 | RPS29 (UniProt P62273) | 0.117 | 0.072 | 0.22 | 0.061 | 0.112 | 0.361 | 0.094 | -0.116 | -0.024 | -0.068
10 | RAB3IL1 (UniProt E9PK89) | -0.039 | -0.124 | 0.08 | 0.003 | -0.084 | 0.027 | 0.061 | -0.086 | -0.012 | 0.157
11 | RPL37A (UniProt P61513) | 0.041 | 0.011 | 0.095 | 0.067 | 0.032 | 0.139 | 0.008 | -0.028 | -0.013 | -0.021
12 | RAP1B (UniProt F5GZG1) | 0.012 | -0.066 | 0.05 | -0.253 | 0.047 | -0.011 | -0.058 | 0.087 | -0.019 | -0.029
13 | RPLP0P6 (UniProt Q8NHW5) | 0.01 | -0.027 | 0.018 | 0.001 | 0.026 | -0.049 | -0.02 | 0.002 | 0.005 | -0.016
14 | RAD54L2 (UniProt Q9Y4B4) | -0.037 | -0.03 | -0.053 | -0.047 | -0.15 | -0.009 | -0.105 | -0.013 | 0.035 | -0.091
15 | RAD51C (UniProt O43502) | 0.013 | 0.021 | -0.014 | 0.009 | -0.019 | 0.036 | 0.03 | 0.051 | 0.042 | -0.021
16 | RXRB isoform 3 (UniProt P28702) | 0.01 | -0.038 | -0.018 | 0.001 | 0.095 | -0.038 | -0.052 | 0.032 | -0.031 | -0.199
17 | RBM4 (UniProt Q9BWF3) | -0.086 | -0.011 | 0.032 | 0.029 | 0.03 | 0.033 | -0.067 | 0.034 | 0.046 | 0.029
18 | RAD17 (UniProt O75943) | -0.027 | 0.073 | -0.064 | -0.023 | 0 | -0.032 | -0.085 | 0.038 |  | 
19 | SEH1L isoform 1 (UniProt Q96EE3) | -0.009 | -0.019 | 0.032 | 0.006 | 0.007 | -0.008 | -0.008 | 0 | 0.003 | -0.028
20 | RANBP2 (UniProt P49792) | -0.018 | 0.001 | -0.059 | 0.006 | 0.021 | -0.05 | -0.055 | 0.046 | 0.007 | -0.003
21 | SEC62 (UniProt Q99442) | 0.013 | -0.032 | 0.01 | -0.038 | -0.011 | 0.083 | -0.055 | -0.045 | -0.007 | -0.01
22 | RBBP7 isoform 2 (UniProt Q16576) | 0.013 | -0.019 | -0.005 | -0.035 | 0.016 | -0.051 | 0.047 | 0.01 | -0.025 | 0.035
23 | RALA (UniProt P11233) | -0.04 | -0.001 | 0.017 | -0.04 | -0.018 | 0.004 | -0.041 | 0.033 | 0.038 | -0.003
24 | RPS6KB1 (UniProt P23443) | -0.034 | 0.077 | -0.003 | 0.001 | 0.003 | -0.049 | -0.008 | 0.035 | -0.014 | 0.405 (active)
25 | RANBP6 (UniProt O60518) | 0.039 | -0.036 | -0.002 | -0.071 | 0.049 | -0.063 | -0.072 | 0.055 | 0.062 | -0.06
26 | RHOA (UniProt P61586) | -0.08 | 0.104 | 0.017 | -0.008 | -0.013 | 0.167 | -0.021 | -0.004 | 0.008 | -0.062
27 | RDH14 (UniProt Q9HBH5) | 0.008 | -0.006 | 0.023 | 0.004 | 0.009 | -0.016 | 0.065 | -0.011 | -0.077 | 0.048
28 | RABGGTB (UniProt P53611) | 0.005 | 0.003 | 0.017 | 0.006 | -0.009 | -0.02 | -0.013 | 0.033 | -0.016 | 0.031
29 | RARS (UniProt P54136) | 0.004 | 0 | -0.074 | -0.017 | 0.038 | -0.017 | 0.006 | 0.049 | 0.015 | -0.023
30 | RNASEL (UniProt Q05823) | -0.034 | 0.035 | -0.014 | -0.013 | 0.02 | -0.06 | -0.016 | 0.042 | 0.026 | -0.064
